Source: PubChem BioAssay (NCATS)

Experiment: qHTS drug screen for cell cycle checkpoint inhibitors in PARPi-resistant BRCA-mutant ovarian cancer cell lines. (AID 1963452)
Details: PEO1/OlaR viability, CellTiter-Glo luminescence, 96 h; measured here: PEO4 Z-AUC; stronger effect = lower value
Outline: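 PEO1, PEO4 and PEO1/OlaR ovarian cancer cells, 600 per well, exposed 96 h at 37C to a dilution series. Viability read by CellTiter-Glo luminescence, normalized to DMSO and empty wells; activity summarized as Z-AUC.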

Structure (SMILES)	Z-AUC
O=c1cc(-c2ccc(O)c(O)c2)oc2cc(O)cc(O)c12	0.398
c1ccc(-c2oc3ncnc(NC[C@@H]4CCCO4)c3c2-c2ccccc2)cc1	-1.2
CN[C@@H](C)[C@H]1[C@H](O)C[C@@]2(C)[C@@H]3CC[C@H]4C(C)(C)[C@@H](NC)CC[C@@]45C[C@@]35CC[C@]12C	0.673
OC(c1cc(C(F)(F)F)nc2c(C(F)(F)F)cccc12)C1CCCCN1 (stereo not given)	0.429
CNC(=O)[C@H](Cc1ccccc1)NC(=O)[C@H](CC(C)C)[C@H](CSc1cccs1)C(=O)NO	0.653
N#CC(c1ccnc(NCCc2cccnc2)n1)c1nc2ccccc2s1 (stereo not given)	0.404
O=C1C(c2c(O)[nH]c3ccccc23)=Nc2ccccc21	0.396
Cc1cc(-c2ncc(CC(=O)Nc3ccc(-c4cnccn4)cn3)cc2C)ccn1	-0.646
C[C@@]1(c2cc(-c3cncnc3)c(F)cc2F)CCSC(N)=N1	0.652
Nc1ccn([C@@H]2O[C@H](CO)[C@@H](O)[C@H]2O)c(=O)n1	1.4
O=C1CN2Cc3c(ccc(Cl)c3Cl)N=C2N1	0.69
CNC(=O)c1cc(COc2nnc(Nc3ccc(Cl)cc3)c3ccoc23)ccn1	0.337
CC(C)(C)c1nc(-c2cccc(NS(=O)(=O)c3c(F)cccc3F)c2F)c(-c2ccnc(N)n2)s1	1.01
COc1ccc(-c2cc3nccn3c(Nc3ncccc3C(N)=O)n2)cc1OC	0.0675
NC(=O)c1ccc(N(C(N)=O)c2c(F)cccc2F)nc1-c1ccc(F)cc1F	0.295
O=C(CC12CC3CC(CC(C3)C1)C2)Nc1cccc2nc(NCCNCCO)ccc12	0.728
Cc1ccc(C2=Nc3ccc(Cl)cc3OC2)cc1	0.727
COc1ccc(CCC(=O)Nc2nc3ccc(Cl)cc3s2)cc1OC	-0.954

Structure (SMILES)	Z-AUC
O=C(Nc1cccc(Cl)c1)Nc1ncc(CCNc2ncnc3ccsc23)s1	-1.17
COc1cc2c(cc1Cc1cccc(Cl)c1F)c(=O)c(C(=O)O)cn2[C@H](CO)C(C)C	0.927
C[C@@H](O[C@H]1OCCN(Cc2n[nH]c(=O)[nH]2)[C@@H]1c1ccc(F)cc1)c1cc(C(F)(F)F)cc(C(F)(F)F)c1	-0.245
CC(C)C[C@H](NC(=O)c1cc2ccccc2s1)C(=O)N1CCN(C(=O)[C@H](CO)NS(=O)(=O)c2ccc(Cl)cc2Cl)CC1	-1.13
Cc1cccc(Nc2nc(N[C@@H]3CCCC[C@H]3N)ncc2C(N)=O)c1	-0.03
CC(C)(O)CC(=O)NCCn1ccc2ncnc(Nc3ccc(Oc4cccc(C(F)(F)F)c4)c(Cl)c3)c21	-0.515
O=C(CO)N1CCC(c2[nH]nc(-c3ccc(Cl)cc3)c2-c2ccncn2)CC1	0.147
C[C@@H](N)c1ccc(C(=O)Nc2ccnc3[nH]ccc23)cc1	0.729
CN(C)CC[C@H](CSc1ccccc1)Nc1ccc(S(=O)(=O)NC(=O)c2ccc(N3CCN(Cc4ccccc4-c4ccc(Cl)cc4)CC3)cc2)cc1[N+](=O)[O-]	-1.54
COc1cc2nccc(Oc3ccc(NC(=O)Nc4ccc(F)cc4F)c(F)c3)c2cc1OC	0.26
CN1c2ccccc2C(=O)N2CCc3c([nH]c4ccccc34)C21 (stereo not given)	-0.128
CCC(C)SSc1ncc[nH]1 (stereo not given)	-0.908
Cc1ccc2c(=O)c3cccc(CC(=O)O)c3oc2c1C	0.37
CCCCc1ccc(NS(=O)(=O)c2ccc(C)c(C(=O)N3CCN(c4cccc(C)c4C)CC3)c2)cc1	1.44
CCC(c1ccc(O)cc1)C(CC)c1ccc(O)cc1 (stereo not given)	-0.679
CN(C)c1ccc(-c2nc3ncc(Cl)c(N4CCN(CC(=O)Nc5nccs5)CC4)c3[nH]2)cc1	-1.61
O=C(O)c1ccc(O)c2ncc(N3CCOCC3)cc12	-0.698
